# Measured values reported in PubChem BioAssay (NCATS).
# Results filed as inconclusive are left out. Where a call stands in place of a potency, no number is given. Calls of active or inactive are those of the source. Unless noted, calls come from the whole dose curve; as a rule, active = well fitted curve in the direction sought with a large enough effect; inconclusive = small, poorly fitted or top-dose-only effect, or another doubt; inactive = no such curve, though single readings can be large; an effect the other way counts as inactive or inconclusive.
# What was measured:
# [1] = molecular target: Ubiquitin carboxyl-terminal hydrolase 2 (Homo sapiens) (UniProt O75604); assay: qHTS for Inhibitors of Ubiquitin-specific Protease USP2a Using CHOP2 as the Reporter: K484 Substrate (AID 652173);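 note: cleavage of internally quenched K48 di-ubiquitin substrate measured as rising fluorescence over time; nearly all actives have a fitted effect of over 70% in size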
# Chain of Ubiquitin carboxyl-terminal hydrolase 2 (Homo sapiens) (O75604 whole entry, looked up): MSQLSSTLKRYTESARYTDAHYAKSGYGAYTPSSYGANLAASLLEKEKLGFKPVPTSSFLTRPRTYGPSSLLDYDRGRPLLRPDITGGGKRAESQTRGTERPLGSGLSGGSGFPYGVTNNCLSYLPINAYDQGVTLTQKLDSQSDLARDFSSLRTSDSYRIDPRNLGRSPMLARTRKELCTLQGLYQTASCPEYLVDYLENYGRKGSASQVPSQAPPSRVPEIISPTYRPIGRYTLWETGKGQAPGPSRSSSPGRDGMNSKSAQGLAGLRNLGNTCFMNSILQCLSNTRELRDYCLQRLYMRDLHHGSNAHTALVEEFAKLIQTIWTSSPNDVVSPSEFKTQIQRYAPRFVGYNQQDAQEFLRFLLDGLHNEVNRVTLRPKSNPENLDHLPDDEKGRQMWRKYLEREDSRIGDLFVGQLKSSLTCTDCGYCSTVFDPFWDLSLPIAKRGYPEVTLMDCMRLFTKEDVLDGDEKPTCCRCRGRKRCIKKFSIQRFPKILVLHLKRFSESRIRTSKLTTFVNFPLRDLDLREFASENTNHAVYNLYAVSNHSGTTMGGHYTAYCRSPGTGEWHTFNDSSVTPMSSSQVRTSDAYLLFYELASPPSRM
# Outline: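 USP2 (dispensed at 5 nM) was pinned with compounds, then DiUb K48 internally quenched fluorescent substrate (dispensed at 100 nM) was added. The buffer was 20 mM Tris pH 8, 2 mM beta-mercaptoethanol and 0.05% CHAPS. Cleavage was read kinetically as rising fluorescence, Ex 525/Em 598.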
# [2] = qHTS assay for small molecule agonists of the antioxidant response element (ARE) signaling pathway measured by Nrf2-dependant transcriptional activity (AID 720636; active = well fitted curve in the direction sought with a large enough effect in the repeat runs; an effect the other way counts as inactive or inconclusive)
# Outline: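 Quantitative HTS format in HepG2 cells stably expressing an ARE-luciferase reporter; 16 hr compound treatment at 37 C, luciferase signal detected with ONE-Glo.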
# [3] = molecular target: Nuclear receptor ROR-gamma (Homo sapiens) (UniProt P51449); assay: qHTS assay for small molecule antagonists of the retinoid-related orphan receptor gamma (ROR-gamma) signaling pathway (AID 651802); note: nearly all actives have a fitted effect of over 60% in size; note: potency is the fitted concentration of half-maximal effect
# Chain of Nuclear receptor ROR-gamma (Homo sapiens) (P51449 whole entry, looked up): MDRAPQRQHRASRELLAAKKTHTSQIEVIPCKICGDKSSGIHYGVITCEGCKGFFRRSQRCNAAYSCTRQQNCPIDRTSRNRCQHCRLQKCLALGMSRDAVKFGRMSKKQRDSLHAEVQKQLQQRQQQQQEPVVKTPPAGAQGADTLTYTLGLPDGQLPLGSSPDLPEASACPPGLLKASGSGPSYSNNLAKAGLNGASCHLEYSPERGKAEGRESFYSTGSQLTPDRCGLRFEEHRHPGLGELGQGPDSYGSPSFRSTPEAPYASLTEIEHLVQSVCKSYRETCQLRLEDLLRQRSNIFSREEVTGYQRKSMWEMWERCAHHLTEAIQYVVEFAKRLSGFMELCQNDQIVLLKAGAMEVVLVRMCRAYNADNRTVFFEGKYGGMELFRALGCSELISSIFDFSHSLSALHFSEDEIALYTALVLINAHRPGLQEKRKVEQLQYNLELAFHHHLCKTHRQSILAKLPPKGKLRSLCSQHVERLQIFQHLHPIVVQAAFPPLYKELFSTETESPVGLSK
# Outline: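 CHO cells carrying TET-inducible ROR-gamma and an ROR response element–luciferase reporter were exposed to compound, then induced with doxycycline. After 16hr at 37C, luminescence was read; lower signal indicates antagonism.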
# [4] = qHTS for compounds that reverse cellular toxicity of Amyloid beta (A-beta) peptide in yeast: LOPAC Validation Assay (AID 720559)
# Outline: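 Yeast expressing toxic A-beta grown with pinned compounds at 30 C for 48 hr. Growth measured as absorbance at 600 nm; data normalized to DMSO and to an equimolar FeCl3/clioquinol mixture as positive control.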
# [5] = qHTS for Activators of Parkin Expression: LOPAC Validation Assay (NLuc Reporter) (AID 720572)
# Outline: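 Parkin promoter-driven FLuc/NLuc neuronal reporter cells; 24 h plating, 7-pt dose response, 24 h at 37 C/5% CO2; FLuc then NanoLuc reagent, 10 min each, luminescence; DMSO/positive control normalized.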
# [6] = qHTS for Activators of Parkin Expression: LOPAC Validation Assay (FLuc Reporter) (AID 720573)
# Outline: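 Neuronal cell line stably expressing FLuc/NLuc coincidence reporter under the Parkin promoter, 1,500 cells/well, dosed 24 h after seeding in 7-point series for 24 h at 37 C. FLuc luminescence read; normalized to DMSO and positive control (100%).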
# [7] = molecular target: T1, Hexokinase-4 (Homo sapiens) + Glucokinase regulatory protein (Homo sapiens) (UniProt P35557+Q14397); assay: qHTS assay for inhibitors of recombinant human GCK-GKRP interaction: Diaphorase-coupled assay (AID 743205)
# T1 sequence (P35557 whole entry, looked up): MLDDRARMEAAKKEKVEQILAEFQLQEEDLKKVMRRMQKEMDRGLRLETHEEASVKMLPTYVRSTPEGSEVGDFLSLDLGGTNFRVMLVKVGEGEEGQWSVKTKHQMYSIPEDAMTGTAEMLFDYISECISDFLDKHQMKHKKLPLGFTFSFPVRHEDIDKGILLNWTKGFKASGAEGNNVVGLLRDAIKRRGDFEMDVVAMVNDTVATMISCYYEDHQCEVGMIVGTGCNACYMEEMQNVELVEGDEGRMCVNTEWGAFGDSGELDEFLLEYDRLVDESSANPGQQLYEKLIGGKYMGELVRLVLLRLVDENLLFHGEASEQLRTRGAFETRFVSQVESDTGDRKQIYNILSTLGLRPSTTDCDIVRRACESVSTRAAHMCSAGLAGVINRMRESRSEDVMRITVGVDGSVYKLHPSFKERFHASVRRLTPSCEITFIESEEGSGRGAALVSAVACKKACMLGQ
# T1 sequence (Q14397 whole entry, looked up): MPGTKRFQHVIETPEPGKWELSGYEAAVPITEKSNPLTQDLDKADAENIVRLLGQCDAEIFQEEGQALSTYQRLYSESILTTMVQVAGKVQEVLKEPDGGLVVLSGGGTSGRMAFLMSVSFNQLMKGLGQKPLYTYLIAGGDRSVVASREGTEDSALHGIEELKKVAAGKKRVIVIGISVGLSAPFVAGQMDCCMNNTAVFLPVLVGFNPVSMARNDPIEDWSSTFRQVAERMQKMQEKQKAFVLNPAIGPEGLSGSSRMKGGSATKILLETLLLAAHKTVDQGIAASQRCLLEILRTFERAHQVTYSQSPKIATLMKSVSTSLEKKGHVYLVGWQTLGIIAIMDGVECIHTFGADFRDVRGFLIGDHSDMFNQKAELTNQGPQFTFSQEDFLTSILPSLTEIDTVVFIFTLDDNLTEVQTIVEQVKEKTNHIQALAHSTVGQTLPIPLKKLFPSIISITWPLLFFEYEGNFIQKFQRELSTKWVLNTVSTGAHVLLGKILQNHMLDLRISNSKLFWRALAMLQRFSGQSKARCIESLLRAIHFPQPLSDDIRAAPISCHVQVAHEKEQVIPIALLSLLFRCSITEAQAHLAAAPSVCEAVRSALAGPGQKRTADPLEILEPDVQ
# Outline: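 Compounds pre-incubated 20 min with substrate, then 10 nM GST-GCK with 10 nM FLAG-GKRP added. GCK activity coupled via G6PDH and diaphorase to resorufin (5 mM glucose, 0.4 mM ATP, 0.15 mM NADP+, pH 7.6), read kinetically over 30 minutes at Ex 525/Em 590 nm.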
# [8] = molecular target: T1, Hexokinase-4 (Homo sapiens) + Glucokinase regulatory protein (Homo sapiens); assay: qHTS assay for inhibitors of recombinant human GCK-GKRP interaction: ADP-Glo assay (AID 743206)
# Outline: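 GST-GCK and FLAG-GKRP (15 nM each in the dispensed mix, with 2 uM S6P) react with 0.4 mM ATP and 5 mM glucose (final) in Hepes pH 7.6 for 60 min at room temperature. ADP is measured by ADP-Glo luminescence.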
structure (smiles),measurement,setting,value
Cc1cc(NS(=O)(=O)c2ccc(N)cc2)no1,outcome,[1],inactive
C[C@]1(O)CC[C@H]2[C@@H]3CCC4=CC(=O)CC[C@]4(C)[C@@]3(F)[C@@H](O)C[C@@]21C,outcome,[2],inactive
C[C@]12CCC(=O)C=C1CC[C@@H]1[C@@H]2CC[C@@]2(C)[C@H]1CC[C@]2(C)O,Potency,[3],16.8 µM (active)
same,outcome,[2],inactive
CC1(C)C(C=C(Cl)Cl)C1C(=O)OC(C#N)c1cccc(Oc2ccccc2)c1 (stereo not given),outcome,[2],inactive
Nc1ccccc1C(=O)O,Potency,[3],inactive
same,outcome,[2],inactive
Clc1ccc(C(c2ccc(Cl)cc2)C(Cl)(Cl)Cl)cc1,outcome,[2],inactive
CC(C)(C)NCC(O)c1ccccc1Cl (stereo not given),outcome,[4],inactive
same,outcome,[5],inactive
same,outcome,[6],inactive
same,outcome,[7],inactive
same,outcome,[8],inactive
CCCC(C)(COC(N)=O)COC(N)=O,Potency,[3],inactive
same,outcome,[2],inactive
COP(=S)(OC)Oc1cc(Cl)c(Cl)cc1Cl,outcome,[2],inactive
Nc1ccccc1,Potency,[3],inactive
same,outcome,[2],inactive
CCC1(c2ccc(N)cc2)CCC(=O)NC1=O (stereo not given),outcome,[4],inactive
same,outcome,[5],inactive
same,outcome,[6],inactive
same,outcome,[7],inactive
same,outcome,[8],inactive
Nc1nc(N)nc(NC2CC2)n1,outcome,[2],inactive
O=c1[nH]oc2c1CCNC2,outcome,[4],inactive
same,outcome,[5],inactive
same,outcome,[6],inactive
same,outcome,[7],inactive
same,outcome,[8],inactive
CC(C)(C)c1ccc(O)cc1,outcome,[2],inactive
C=C(C)[C@H]1CN[C@H](C(=O)O)[C@H]1CC(=O)O,outcome,[4],inactive
same,outcome,[5],inactive
same,outcome,[6],inactive
same,outcome,[7],inactive
same,outcome,[8],inactive
Oc1ccc(Cl)cc1,Potency,[3],inactive
same,outcome,[2],inactive
CC(NC(C)(C)C)C(=O)c1cccc(Cl)c1 (stereo not given),outcome,[4],inactive
same,outcome,[5],inactive
same,outcome,[6],inactive
same,outcome,[7],inactive
same,outcome,[8],inactive
Cc1ncsc1CCCl,outcome,[4],inactive
same,outcome,[5],inactive
same,outcome,[6],inactive
same,outcome,[7],inactive
same,outcome,[8],inactive
O=C(O)CCCc1ccc(N(CCCl)CCCl)cc1,outcome,[4],inactive
same,outcome,[5],inactive
same,outcome,[6],inactive
same,outcome,[2],inactive
same,outcome,[7],inactive
same,outcome,[8],inactive
CC(C)NC(C)C,Potency,[3],inactive
same,outcome,[2],inactive
CC(C)N(CCC(C(N)=O)(c1ccccc1)c1ccccn1)C(C)C (stereo not given),outcome,[4],inactive
same,outcome,[5],inactive
same,outcome,[6],inactive
same,outcome,[7],inactive
same,outcome,[8],inactive
